Sampled rows, rich in hits. Any-hit rate of the full collection: about 1.3%.
GC-B act: GC-B (human) receptor activation; 370,000 tested, 0.11% active; AID 1920062; P20594; HEK293-GC-B cells, CNP EC30, cGMP TR-FRET; 0% at EC30 CNP, 100% saturating CNP; activation, % at 10 µM;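 active = activation at 10 µM reaching about 35% in either raw or pattern-adjusted values, limit read from the data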
ADAM10 inh: inhibits human ADAM10. O14672. recombinant ADAM10, EDANS/DABCYL FRET peptide cleavage, 3 h. inhibition, % at 7 µM. 370,000 tested, 0.62% active;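 active = inhibition above a per-campaign cutoff equal to the mean of compounds falling between control-based bounds plus 3 SD, cut at about 20% in these data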;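 also: 0% = DMSO wells while the 100% control is not disclosed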
GC-A act: GC-A (human) enzyme activation. HEK293 GC-A cells, cGMP TR-FRET, EC30 ANP; 0% at EC30 ANP, 100% saturating ANP. AID 1671463. activation, % at 10 µM. P16066. 370,000 tested, 0.14% active; in the data active = activation above about 40%
ADAM17 inh: inhibitors of human ADAM17; inhibition, % at 6.95 µM; recombinant ADAM17, EDANS/DABCYL FRET peptide cleavage; P78536; 370,000 tested, 0.83% active;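 active = inhibition above the mean of compounds lying between control limits plus 3 SD, set per campaign, cut at about 8.5% in these data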;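 also: 0% = DMSO-only wells as the low control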
ADAM10 confirm: confirmation of inhibitors of human ADAM10. 2,100 tested, 1% active. ADAM10 QFRET peptide cleavage, EDANS fluorescence. shares compounds with ADAM10 inh. inhibition, % at 6.95 µM. AID 743208;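 active = inhibition above about 20% chosen separately for each screening run, limit read from the data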;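 also: 0% = DMSO wells and 100% = marimastat wells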
ADAM17 ctr: inhibits human ADAM17 in ADAM10 exosite counter-screen; shares compounds with ADAM10 inh; ADAM17 QFRET peptide cleavage, EDANS fluorescence; inhibition, % at 6.95 µM; 2,100 tested, 0.5% active;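 active = mean triplicate inhibition above the solvent-only control wells' mean plus 3 SD, cut at about 12% in these data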;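 also: 0% = DMSO wells and 100% = marimastat wells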
* = called active by the depositor; . = no result given.

SMILES	GC-B act	ADAM10 inh	GC-A act	ADAM17 inh	ADAM10 confirm	ADAM17 ctr
COc1ccc(NC(=O)c2cc(-c3ccc(F)cc3C)n[nH]2)cc1OC	-0.8	-9.7	-4.3	4.4	.	.
O=C(Nc1ccncc1)Nc1cccc(Cl)c1Cl	-3.5	3.2	4.0	-3.4	.	.
O=C(c1ccccc1[N+](=O)[O-])N(CCc1ccccc1)Cc1ccccc1	-4.5	-3.0	-2.9	1.3	.	.
CC1(c2nnnn2-c2ccc3c(c2)OCCO3)CCC(=O)N1CC(F)(F)F (centres undefined)	0.0	-7.2	3.0	-2.3	.	.
Cc1cccc(NC(=O)CCCN=C2NS(=O)(=O)c3ccccc32)c1C	1.6	55.7*	2.7	-5.2	-0.4	-0.6
O=C(Nc1cccc(C(F)(F)F)c1)C1Cc2c(-c3ccccc3)ccnc2O1 (centres undefined)	-1.7	21.7*	-4.8	6.5	4.8	1.3
CCN(CC)S(=O)(=O)c1cc(NC(=O)C2CCN(c3ncnc4sc(C)c(C)c34)CC2)ccc1Cl	-1.6	0.6	0.1	0.2	.	.
Nc1nc(CSC(=S)N2CCCCC2)nc(Nc2ccccc2)n1	3.7	1.1	0.0	-1.2	.	.
Cc1cc(C)n2nc(SCc3ccccc3)nc2n1	2.1	22.0*	2.7	4.3	0.4	0.3
O=C(NCc1ccc(Cl)cc1)O[C@H]1CC[C@@]23CCCN2C(=O)CCC[C@H]3C1	-2.2	2.5	-0.1	-1.1	.	.
c1ccc(CNc2nc(-c3cccnc3)nc3ccccc23)cc1	34.4	3.3	33.1	-0.1	.	.
CCOC(=O)C1(C(=O)OCC)Cc2c([nH]c3ccccc23)[C@]2(N1)C(=O)N(C)c1ccc(Br)cc12	-18.9	25.3*	-19.8	12.3*	5.3	2.1
CC1(C)Cc2c(c(N3CCOCC3)nc3sc(C#N)c(N)c23)CS1	18.5	-76.4	22.3	-28.8	.	.
O=C(COC(=O)c1ccccc1O)NCCc1c[nH]c2ccccc12	-5.4	-12.1	-1.3	-2.7	.	.
Oc1ccc(F)cc1-c1cc(-c2ccc3c(c2)OCCO3)n[nH]1	-27.6	23.3*	13.0	6.8	6.8	3.5
COc1ccc(C(C(=O)NC(C)(C)C)n2c(COc3ccc(C)cc3)nc3ccccc32)cc1 (centres undefined)	-19.3	-3.4	-20.1	2.5	.	.
COc1ccc(NC(=O)c2ccc(F)cc2)cc1S(=O)(=O)Nc1cc(C)ccc1Br	-4.2	22.6*	-9.7	7.5	8.2	2.6
O=C(CCN1CCN(Cc2ccccc2)CC1)Nc1ccc(OCc2ccccc2)cc1	-4.8	20.7*	7.2	2.5	3.8	0.7
COc1cc(C(=O)Nc2ccc3c(c2)nc(C)n3C)cc(OC)c1OC	6.0	-8.9	-0.3	-2.8	.	.
O=C(/C=C/c1cccc([N+](=O)[O-])c1)Nn1c(-c2ccccc2F)nc2ccccc2c1=O	-2.4	24.5*	-2.4	6.5	-2.0	0.2
O=C(Nc1ccc(N2CCCC2)cc1)c1ccc(Cl)cc1Cl	1.8	20.3*	-9.4	4.6	9.4	5.3
COc1ccc(-c2nc(-c3ccccc3)c(-c3cc([N+](=O)[O-])ccc3C)[nH]2)cc1O	-19.7	30.7*	-12.5	8.4	7.6	2.1
Cc1ccsc1/C=c1\sc2ncnn2c1=O	1.1	5.2	18.4	-5.2	.	.
COC(=O)[C@@]1(Sc2ccc(OC)cc2)CC(=O)N[C@@H]1c1ccccc1	3.9	3.5	-3.4	-6.5	.	.
COc1cc(NC(=O)C2CCN(S(=O)(=O)c3cccc4nonc34)CC2)cc(OC)c1	-2.3	23.2*	-2.1	3.2	-1.2	-0.2
SMILES	GC-B act	ADAM10 inh	GC-A act	ADAM17 inh	ADAM10 confirm	ADAM17 ctr
COc1ccc(Cc2c(C3CCCCC3)nc3c(C)cc(Br)cn23)c(C)c1	2.0	-13.3	0.9	-8.4	.	.
CC1(Cc2ccc(Cl)c(Cl)c2)C(=O)Nc2ccc(S(=O)(=O)NC3CCCCC3)cc21 (centres undefined)	-8.4	20.2*	-6.6	7.7	12.9	3.4
C[C@@H](O)C(C(=O)N1CCNCC1)n1cc([C@@H](N)CCCCN)nn1 (some centres undefined)	5.8	21.8*	1.7	3.3	2.8	0.2
O=C(c1ccccc1)N1CCN(c2ccc([N+](=O)[O-])c(NCc3cccnc3)c2)CC1	-3.4	7.5	2.8	-0.9	.	.
C[C@@]12C(=O)Nc3cc(F)c(F)cc3C(=O)N1[C@H]1c3ccccc3OC[C@@H]1[C@@H]2c1ccccc1	-2.6	21.2*	-5.0	10.1*	7.4	4.1
COc1ccc(NS(=O)(=O)c2cccc(C(=O)NN=C(C)c3ccco3)c2)cc1	-2.6	14.8	-0.6	5.6	.	.
C=CC(=O)NC1CCCCN(CC)C1=O (centres undefined)	-2.8	-12.7	4.2	-7.0	.	.
Cc1ccc(N(CC(=O)Nc2ccc3c(c2)OCCO3)S(=O)(=O)c2c(C)n[nH]c2C)cc1	-1.8	20.1*	2.8	6.3	0.2	0.2
COc1ccc(-c2cn[nH]c2-c2ccc(OCc3ccccc3F)cc2O)cc1OC	4.0	22.5*	8.4	7.8	10.3	3.6
N#Cc1ccc(Cl)cc1NC(=O)COC(=O)[C@H](CCC(N)=O)NC(=O)c1ccc(F)cc1	-0.8	5.6	3.9	3.5	.	.
CC1(C)C/C(=N\NC(=S)Nc2ccccc2F)c2cc(O)ccc2O1	-2.0	-32.5	15.6	-3.3	.	.
O=C(Cc1cn(Cc2ccccc2)c2ccccc12)Nc1ccc(Oc2cccnc2)cc1	3.6	11.6	3.5	7.2	.	.
O=C(Nc1cccc([N+](=O)[O-])c1)c1ccc2c(c1)C(=O)N(c1ccccn1)C2=O	9.6	-5.8	42.5*	-0.3	.	.
O=S1(=O)C[C@H](N2CCC[C@@H]2CO)[C@@H](COCc2ccccc2)N1	4.6	-1.3	1.6	-3.6	.	.
COC(=O)[C@]1(CC(C)C)N[C@H](c2ccc(-c3cccc(Cl)c3)cc2)[C@@H]2C(=O)N(C)C(=O)[C@@H]21	-9.0	22.5*	-0.7	5.7	7.9	1.8
CCSc1nc2c(c(=O)[nH]c(=O)n2C)n1C/C=C(/C)Cl	1.3	19.9*	2.2	3.4	1.4	0.1
COc1ccc(NS(=O)(=O)c2cc(NC(=O)c3ccc(F)cc3)ccc2OC)cc1	4.2	14.2	1.7	7.7	.	.
Cc1ccccc1-n1nc(-c2ccc(N)cc2)cc1N	4.8	41.9*	4.6	5.8	3.1	-0.1
COc1ccc(CNC(=O)c2ccc(-c3ccc(F)c(F)c3)c3ccoc23)cc1OC	10.8	20.5*	1.7	7.8	8.9	2.3
O=C1N(c2ccccc2)c2ccccc2[C@]12C[C@H](O)CO2	1.6	-6.7	0.3	-2.7	.	.
